This is a sample that favours compounds with a hit; in the whole collection about 7.3% have one here.
FMDV inh = antivirals against foot and mouth disease virus | FMDV antiviral cell-based qHTS | Potency, µM (titrated, usually from 57.9 µM), for inactives: at the top dose activity change, negative = inhibition, actives largely listed as inhibitors | actives 1.2% (n = 410,000) | AID 1159524; calls by dose curve; tested in HEK293T cells; note: read-out not given here; potency is the fitted concentration of half-maximal effect; nearly all actives have a fitted effect of over 45% in size
HCMV inh = inhibitors of human cytomegalovirus. activity change, negative = inhibition, % at 57.5 µM. actives 4.5% (n = 410,000). HFF cells, HCMV-luciferase reporter, 72 h; active compounds read low; in the data active = activity change below about -60%; inconclusive = no clear call, values can overlap the other calls; inactive = above about -39%
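Steps: HFFs plated, 16 h 37C; compounds added; HCMV-luciferase added to MOI 1 PFU/cell; 72 h 37C; OneGlo reagent, 5 min room temperature; luminescence read, normalized to controls.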
AmpC inh no detg = inhibitors of E. coli AmpC beta-lactamase without detergent. AmpC nitrocefin hydrolysis, absorbance 480 nm, 0.0001% Triton. actives 0.52% (n = 330,000). P00811. AID 485341. Potency, µM (series often up to 57.1 µM), for inactives: at the top dose activity change, negative = inhibition, most hits filed as inhibitors;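 note: potency is the fitted concentration of half-maximal effect; plate controls were no compound for no effect and no enzyme for full effect; nearly all actives have a fitted effect of over 20% in size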
Target sequence (P00811 whole entry, looked up): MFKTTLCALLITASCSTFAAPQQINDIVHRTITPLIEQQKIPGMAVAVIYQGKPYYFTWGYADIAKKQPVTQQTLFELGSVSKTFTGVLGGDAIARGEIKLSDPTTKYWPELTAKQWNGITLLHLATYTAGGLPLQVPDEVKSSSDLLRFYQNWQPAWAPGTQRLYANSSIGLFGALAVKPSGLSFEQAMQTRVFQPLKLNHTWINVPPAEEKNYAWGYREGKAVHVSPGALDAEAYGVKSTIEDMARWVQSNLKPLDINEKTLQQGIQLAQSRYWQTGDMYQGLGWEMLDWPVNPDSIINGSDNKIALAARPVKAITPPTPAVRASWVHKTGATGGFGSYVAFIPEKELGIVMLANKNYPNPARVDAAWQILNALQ
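20 mM phosphate pH 7.0 + 0.01% (detergent screen) or 0.0001% Triton X-100; 5.3 nM AmpC reagent; cpd preinc 15 min RT; nitrocefin (800 uM stock) to start; A480 q20 s × 4 min; Activity was normalised to no-enzyme and no-compound control wells.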
AmpC detergent = AmpC beta-lactamase inhibition with detergent present. AmpC hydrolysis of nitrocefin, absorbance 480 nm, 0.01% Triton. AID 485294. Potency, µM (series often up to 114 µM), for the others: at the top dose activity change, negative = inhibition, most hits filed as inhibitors. actives 0.041% (n = 370,000);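 note: potency is the fitted concentration of half-maximal effect; 0% = no-compound wells and -100% = no-enzyme wells; nearly all actives have a fitted effect of over 25% in size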
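AmpC (5.3 nM in the dispensed reagent) in 20 mM phosphate pH 7.0 with 0.01% (detergent screen) or 0.0001% Triton X-100 was preincubated with compounds for 15 min at room temperature. Nitrocefin was then added from an 800 uM solution, and hydrolysis was followed at 480 nm.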
HCV inhibitor = blocks hepatitis C virus. AID 651820. actives 3.4% (n = 340,000). Huh7.5.1 HCVcc-Cre infection, luciferase reporter, 44 h. Potency, µM (titrated, usually from 41.8 µM), for inactives: at the top dose activity change, negative = inhibition, hits mostly inhibitors; note: potency is the fitted concentration of half-maximal effect
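Seed cells (1,000/well) for 4 h; treat with compound and infect with HCVcc-Cre, moi about 0.5. Incubate 44 h, then detect luciferase activity.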
An asterisk follows results filed as active; ? = inconclusive; . = no result shown; ! = not confirmed by another sample; [ ] = remark or other dose. Unless noted, calls come from the whole dose curve; as a rule, active = well fitted curve in the direction sought with a large enough effect; inconclusive = small, poorly fitted or top-dose-only effect, or another doubt; inactive = no such curve, though single readings can be large; an effect the other way counts as inactive or inconclusive. Unless noted, % is set by controls: 0 for no effect and ±100 for the full control effect.

SMILES	FMDV inh	HCMV inh	AmpC inh no detg	AmpC detergent	HCV inhibitor
O=C(c1nn2c(C(F)(F)F)cc(-c3ccco3)nc2c1Br)N1CCCc2ccccc21	0.0%	-17.1	-3.8%	?	12.6µM*!
COCCN(C)C(=O)c1cnn(-c2nccc(-c3cc(OC)ccc3OC)n2)c1C	21.8%	.	.	.	.
Cc1ccc(NC(=O)C2(C)CCN2C(=O)C2CCCCC2)cc1C (stereo not drawn)	-15.6%	-1.5	.	.	.
Cc1ccc(Cl)cc1NC(=O)C1CCCN(S(=O)(=O)c2cccc3cccnc23)C1 (stereo not drawn)	-22.9%	-7.7	.	-8.5%	.
O=C1OC(c2ccccc2)(c2ccccc2)c2ccccc21	-0.2%	-24.0	.	.	-12.1%
COc1ccc(-c2cnc3ccccc3n2)cc1NC(=O)CNC(=O)c1ccccc1	65.5%	-36.0	-11.9%	0.2%	-5.0%
CC1=C(C(=O)Nc2ccc(C)cc2C)C(c2ccc(C(=O)O)cc2)n2nc(SCc3ccccc3)nc2N1 (stereo not drawn)	8.6%	-6.4	.	-2.0%	.
CCn1cc(C(=O)NCCCN2CCCC2)c(=O)c2cc(S(=O)(=O)N3CCc4ccccc4C3)ccc21	-10.5%	-4.4	161.7%	-9.4%	14.1µM*
Cc1cc(CSc2ccccc2)ccc1NC(=O)c1ccc(CN2CCOCC2)cc1	12.6µM*	-77.5*	165.9%	-4.1%	?
CCn1nc(C)c(CN2CCCC(C(=O)c3cccc(OC(C)C)c3)C2)c1C (stereo not drawn)	?	?	27.3%	-3.8%	8.91µM*
CCC(=O)c1ccc(O)c(CC=C(C)C)c1	?	-64.3*	-33.2%	2.1%	-16.6%
COc1cccc(OC)c1OCCCCN1CCC(Cc2ccccc2)CC1	-28.0%	-2.7	-0.7%[2.29 µM]	-2.3%	11.2µM*
Nc1ncnc2c1nc(SCCO)n2Cc1ccccc1	-24.7%	-74.0*	-2.8%	-7.8%	10.4%
Cc1cccc(C(=O)Oc2ccc(/C=N/NC(=O)c3ccc(O)cc3)cc2)c1	?	10.9	14.1µM*	-2.2%	13.1%
c1ccc(Cn2ncc3c(N4CCN(C(c5ccccc5)c5ccccc5)CC4)ncnc32)cc1	?	-22.7	-0.4%	?	?
O=c1cc(-c2ccccc2O)nc(-c2ccccc2)[nH]1	31.2%	13.9	.	.	5.1%
COc1cccc(CN2C(=O)C(C)N(C(=O)c3ccccc3)c3ccccc32)c1 (stereo not drawn)	?	-71.4*	6.9%	?	?
O=C(Nc1cccc(C(F)(F)F)c1)C1CCCN1S(=O)(=O)c1cccc2cccnc12 (stereo not drawn)	?	-92.5*	2.2%	-7.0%	?
O=C(COC(=O)c1ccc(S(=O)(=O)N2CCCC2)cc1)Nc1cccc(Cl)c1	-23.5%	2.1	-8.4%	0.4%	9.4%
N#Cc1cccnc1N1CCN(C(=O)c2[nH]c(C(F)(F)F)nc2-c2ccccc2)CC1	-18.0%	7.3	.	.	.
CN(c1cccc(NC(=O)CN(c2cccc(Cl)c2)S(=O)(=O)c2ccccc2)c1)S(C)(=O)=O	0.0%	?	-16.7%	-2.2%	11.2µM*
O=C1NC[C@H](Cc2ccccc2)N(C[C@@H]2CCCN2C[C@H](Cc2ccc(O)cc2)N2C[C@H](Cc3ccccc3)N(CCc3ccccc3)C(=O)C2=O)C1=O	45.6%	?	.	.	.
Cc1oc(-c2ccccc2F)nc1CS(=O)(=O)CC(=O)N1CCN(c2cccc(C(F)(F)F)c2)CC1	35.5µM*	-23.8	.	-2.9%	.
CCc1nc2ccc(C(=O)Nc3ccc4c(c3)OCO4)cc2nc1CC	49.0%	-30.9	-20.7%	4.4%	2µM*
CCCN(CC(=O)Nc1ccccc1C)C(=O)Cc1n[nH]c(=O)c2ccccc12	-18.4%	-4.5	-25.0%	0.8%	15.4%
SMILES	FMDV inh	HCMV inh	AmpC inh no detg	AmpC detergent	HCV inhibitor
CCOC(=O)N1CCC(NC(=O)c2cc(C(=O)Nc3ccc(S(=O)(=O)N4CCCCC4)cc3)ccc2CO)CC1	-12.0%	-34.5	63.8%	?	-10.3%
COCCCNC(=O)C(=O)NCCCOC(C)C	-10.6%	14.9	0.282µM*	1.0%	?
CC(C)CC(NS(=O)(=O)c1ccccc1)C(=O)O (stereo not drawn)	12.6%	-10.5	-2.7%	-2.2%	5.4%
CCOc1cc(/C=N\NC(=O)c2ccc(NC(=O)C(C)(C)C)cc2)ccc1OC(=O)c1cccc(C)c1	8.91µM*	-11.1	-32.7%	-4.9%	3.16µM*
Cn1cnc([N+](=O)[O-])c1Sc1nc(N)nc2c1ncn2C1OC(CO)C(O)C1O (stereo not drawn)	?	-76.3*	.	.	-25.1%
CC(=O)SC1CC2=CC(=O)CCC2(C)C2CCC3(C)C(CCC34CCC(=O)O4)C12 (stereo not drawn)	-14.8%	-63.2*	63.5%	0.1%	?
COc1ccc(CNC(=O)c2ccc(NC(=O)N3CCCCc4ccccc43)cc2)c(OC)c1	1.3%	3.0	.	-0.4%	.
O=C(Oc1ccc2c(-c3ccccc3)cc(=O)oc2c1)c1cccs1	1.8%	-66.6*	-49.0%	?	8.4%
COc1cccc(CN2C(=O)C(C)Oc3ccccc32)c1 (stereo not drawn)	-8.7%	-5.9	-19.1%	-0.2%	14.8%
COc1ccccc1N1CCN(C(=O)c2sc3nc(-c4ccc(F)cc4)cn3c2C)CC1	0.0%	-60.8*	224.8%	?	4.47µM*
Cc1cccc(-n2cc(-c3ccccc3)c3c(N4CCOCC4)ncnc32)c1	?	-18.1	100.8%	7.1%	3.16µM*
COc1cc2c(cc1NC(=O)COC(=O)CNC(=O)c1ccccc1)oc1ccccc12	56.3%	?	-19.0%	-0.3%	10µM*
O=S(=O)(c1ccc(Oc2ccc(F)c(Cl)c2)nc1)N1CCOCC1	-25.2%	-34.0	-22.3%	-11.9%	19.9%
Cc1cccc(NC(=O)Cn2nc(-c3cccs3)ccc2=O)c1C	2.1%	39.2	28.9%	-11.8%	-5.9%
C=CCC[C@H](Cc1ccc(F)cc1)C(=O)OC[C@@H](Cc1c[nH]c2ccccc12)NC(=O)[C@H](CC=C)CC(=O)N(CCO)Cc1ccccc1	39.8µM*	38.9	56.8%	.	?
O=C(N/N=C/c1cccs1)c1ccccn1	21.3%	113.6	-10.2%	-7.4%	2.4%
CCCCCCCNC(=O)C1(CC2CC(c3ccc(Cl)cc3)=NO2)CCN(C(=O)Cc2ccc(F)cc2)CC1 (stereo not drawn)	-7.1%	19.6	-23.7%	-3.6%	15.2%
Cc1cc(C)n(-c2nc3ccccc3c(=O)n2OCc2ccc(Cl)cc2)n1	-21.9%	-10.1	13.9%	-1.4%	-10.1%
Cc1ccc(C(=O)CCC(=O)OC(C)C(=O)NC2CCCCC2C)cc1 (stereo not drawn)	-16.8%	10.0	6.4%	-7.4%	-15.6%
O=[N+]([O-])c1ccc(NNC(=S)Nc2ccccc2)cc1	-1.0%	.	-54.3%	-7.2%	11.2µM*
C=CCN(C(=O)c1csnn1)C(C(=O)NCc1ccccc1)c1c(F)cccc1Cl (stereo not drawn)	17.9%	-31.5	-25.9%	-10.2%	6.8%
O=C(CCN1C(=O)/C(=C/c2ccccc2)SC1=S)NNC(=O)c1ccncc1	-17.9%	?	-16.4%	-10.2%	7.0%
Cc1ccccc1OCCNc1cc(N2CCCCC2)ccc1[N+](=O)[O-]	-7.8%	-28.4	31.2%	-2.2%	14.1µM*
CN(C)CCCC1Sc2ccccc2Sc2ccccc21 (stereo not drawn)	?	-7.8	.	.	15.8µM*
O=C(c1cc2nc(-c3cccs3)cc(C(F)(F)Cl)n2n1)N1CCCc2ccccc21	.	-86.5*	-17.4%	-2.9%	7.08µM*

Assay outcomes: PubChem, National Center for Advancing Translational Sciences (NCATS)
